TDP1 block – TDP1 (human) enzyme inhibition. Q9NUW8. recombinant TDP1, AlphaScreen DNA substrate cleavage. Potency, µM (top dose mostly 130 µM), for the others: at the top dose activity change, negative = inhibition, usual class: inhibitors. 350,000 compounds, 0.28% hits; note: nearly all actives have a fitted effect of over 40% in size
Target sequence (Q9NUW8 whole entry, looked up): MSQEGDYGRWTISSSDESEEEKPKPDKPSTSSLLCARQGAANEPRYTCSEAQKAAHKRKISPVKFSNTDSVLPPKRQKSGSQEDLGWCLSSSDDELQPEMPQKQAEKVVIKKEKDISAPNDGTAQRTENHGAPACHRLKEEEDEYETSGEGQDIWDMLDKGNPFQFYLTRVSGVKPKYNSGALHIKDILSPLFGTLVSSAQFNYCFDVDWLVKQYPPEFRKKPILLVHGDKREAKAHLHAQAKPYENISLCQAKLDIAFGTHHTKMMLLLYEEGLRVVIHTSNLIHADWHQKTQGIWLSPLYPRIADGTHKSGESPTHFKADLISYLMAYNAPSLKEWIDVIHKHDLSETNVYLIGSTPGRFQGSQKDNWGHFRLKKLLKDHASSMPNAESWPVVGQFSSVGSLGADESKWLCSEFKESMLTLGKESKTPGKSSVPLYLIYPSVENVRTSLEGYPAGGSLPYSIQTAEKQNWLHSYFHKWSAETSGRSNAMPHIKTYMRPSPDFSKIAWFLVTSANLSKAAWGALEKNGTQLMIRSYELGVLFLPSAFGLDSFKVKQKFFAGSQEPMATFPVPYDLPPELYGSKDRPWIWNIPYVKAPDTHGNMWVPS
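Steps: enzyme plus compound, 15 min RT; add biotin/phosphotyrosine-FITC oligonucleotide (15 nM final), react 5 min; add donor/acceptor beads (10 ug/ml final), 10 min; read AlphaScreen. Tdp1 at 1 nM final.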
TDP1 cell noCPT – qHTS for Inhibitors of human tyrosyl-DNA phosphodiesterase 1 (TDP1): qHTS in cells in absence of CPT; DT40 Tdp1-/- hTDP1 cells, no CPT, ATP luminescence, 48 h; 420,000 compounds, 15% hits; Potency, µM (highest dose often 46.2 µM), inactives show at the top dose activity change, negative = growth inhibition, hits mostly inhibitors; AID 686978, 2013; note: nearly all actives have a fitted effect of over 55% in size
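Growth of hTDP1-complemented DT40 Tdp1-knockout cells is measured by ATP luminescence after at least 48 hr compound exposure at 37 °C, with DMSO substituting for the 20 nM CPT used in the parallel screen.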
TDP1 cell CPT – growth inhibition of DT40 Tdp1-/-;hTDP1 cells with camptothecin (screen for TDP1 inhibitors). chicken DT40 Tdp1-/-;hTDP1 cells + 20 nM CPT, ATP luminescence, 48 h. Potency, µM (series often up to 46.2 µM), without a hit: top-dose activity change, negative = growth inhibition, hits mostly inhibitors. 420,000 compounds, 12% hits; note: nearly all actives have a fitted effect of over 55% in size
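Chicken DT40 Tdp1-/- cells stably complemented with human TDP1 were seeded at 400 cells/well in medium containing 20 nM camptothecin, exposed to pin-transferred compounds, and grown at 37 °C for at least 48 hr. Viability was read as ATP luminescence.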
VDR inhibitor – inhibitors of human vitamin D receptor | P11473 | VDR-SRC2-3 peptide fluorescence polarization, 2 h | Potency, µM, for the others: max response, negative = inhibition, usual class: inhibitors | 400,000 compounds, 0.93% hits | AID 504847
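The screen uses fluorescence polarization to detect compounds that interfere with recruitment of the SRC2-3 coactivator peptide to VDR; plates are read after 2 h at room temperature.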
GCN5L2 inh – inhibitors of human GCN5L2 histone acetyltransferase; Potency, µM (doses to about 58.9 µM), for the others: top-dose activity change, negative = inhibition, actives largely listed as inhibitors; GCN5L2 HAT assay, ThioGlo1 CoA-SH fluorescence; Q92830; AID 504327; 390,000 compounds, 0.21% hits
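Free CoA generated was detected with ThioGlo1 (50uM) fluorescence at Ex340nm/Em540nm, read immediately and after 20 min at room temperature. Enzyme, 20 nM in HEPES pH 7.5 buffer, saw compounds 15 min before adding 75uM H3(1-25) peptide and 70uM acetyl-CoA.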
PLK1 PBD block – blocks phosphopeptide binding to human PLK1 polo-box domain | AID 720504 | Potency, µM, for inactives: max response, negative = inhibition, most hits filed as inhibitors | 360,000 compounds, 2.8% hits | Plk1 PBD binding of FITC phosphopeptide, fluorescence polarization; note: series mostly up to about 57 µM; nearly all actives have a fitted effect of over 65% in size
* hit, by the source's call; [ ] = dose if it differs, or a comment. Shown are actives, neighbours in structure and some others; about 18% of the full set was active somewhere. Calls come from the whole dose curve; as a rule, active = well fitted curve in the direction sought with a large enough effect; inconclusive = small, poorly fitted or top-dose-only effect, or another doubt; inactive = no such curve, though single readings can be large; an effect the other way counts as inactive or inconclusive. % is set by controls: 0 for no effect and ±100 for the full control effect; potency is the fitted concentration of half-maximal effect.

Screening CCN(C[C@H]1N[C@@](Cc2ccccc2)(C(=O)OC)[C@H]2C(=O)N(Cc3ccccc3)C(=O)[C@@H]12)S(=O)(=O)c1ccc(C(F)(F)F)cc1 returned TDP1 block 0.0%, TDP1 cell noCPT inconclusive, TDP1 cell CPT inconclusive, VDR inhibitor -3.3%, GCN5L2 inh -10.0% and PLK1 PBD block -7.9%.
For CC(C)C(=O)NC(c1ccc([N+](=O)[O-])cc1)c1c(O)ccc2ccccc12 (stereo not given) the results were TDP1 block 8.2%, TDP1 cell noCPT inconclusive, TDP1 cell CPT 17.8µM*, VDR inhibitor 2.2%, GCN5L2 inh 14.5% and PLK1 PBD block -0.9%.
For Cc1oc(-c2ccccc2Cl)nc1CSCC(=O)O the results were TDP1 block 3.7%, TDP1 cell noCPT -0.7%, TDP1 cell CPT 5.9%, VDR inhibitor -0.7%, GCN5L2 inh 0.8% and PLK1 PBD block -7.4%.
Screening O=C(CC1N=C2c3ccccc3N=C(SCC(=O)Nc3cccc(C(F)(F)F)c3)N2C1=O)NCc1cccs1 (stereo not given) returned TDP1 block -4.3%[12.3 µM], TDP1 cell noCPT inconclusive, TDP1 cell CPT inconclusive, VDR inhibitor -19.7% and GCN5L2 inh 2.6%.
`Cc1ccc(C2CC(c3ccccc3)=NN2c2ccc(S(N)(=O)=O)cc2)cc1` (stereo not given) gave TDP1 cell noCPT inconclusive, TDP1 cell CPT 29.1µM* and PLK1 PBD block -12.1%.
CC1CCCCN1CC(O)COCCC12CC3CC(CC(C3)C1)C2 (stereo not given) was read as TDP1 block 2.5%, TDP1 cell noCPT 18.4µM*, TDP1 cell CPT 14.6µM*, VDR inhibitor 7.9%, GCN5L2 inh 0.3% and PLK1 PBD block -1.1%.
For Cc1ccc2nc(NC(=O)C3CCN(S(=O)(=O)c4cnc[nH]4)CC3)sc2c1 the results were TDP1 block 7.9%, TDP1 cell noCPT 16.4µM*, TDP1 cell CPT inconclusive, VDR inhibitor 3.9%, GCN5L2 inh -2.7% and PLK1 PBD block -15.2%.
Screening O=C(CN1CCCC1)N1c2ccccc2Sc2ccc(C(F)(F)F)cc21 returned TDP1 block 9.8%, TDP1 cell noCPT inconclusive, TDP1 cell CPT inconclusive, VDR inhibitor -1.2%, GCN5L2 inh 0.7% and PLK1 PBD block -0.7%.
For CCOC(=O)c1ccc(CN(Cc2ccc(F)cc2)S(=O)(=O)c2cc(C(=O)Nc3cccc(C(F)(F)F)c3)ccc2F)cc1 the results were TDP1 block 5.2%, TDP1 cell noCPT 23.1µM*, TDP1 cell CPT 13µM*, VDR inhibitor -5.5% and GCN5L2 inh -21.3%.
`CC(=O)OC1CC[C@]2(C)C(CC(OC(C)=O)[C@@]3(C)C4=CC(=O)OC(c5ccoc5)[C@]4(C)CCC23)C1(C)C` (stereo not given in full) gave TDP1 block 10.5%[56.1 µM], TDP1 cell noCPT 20.6µM*, TDP1 cell CPT inconclusive, VDR inhibitor 25.1µM* and GCN5L2 inh -19.7%.
Screening CCC(=O)Nc1nc2c(OC)ccc(OC)c2s1 returned TDP1 block 6.5%, TDP1 cell noCPT -8.0%, TDP1 cell CPT 2.4%, VDR inhibitor -18.0%, GCN5L2 inh 0.5% and PLK1 PBD block -5.6%.
For COc1ccc(-c2ccc(N(C)C)cc2)cc1[C@H]1[C@@H]2C=CCC[C@@]2(C)C(=O)N1Cc1ccccc1 the results were TDP1 block 10.7%, TDP1 cell noCPT 20.6µM*, TDP1 cell CPT 29.1µM*, VDR inhibitor -28.6%, GCN5L2 inh 2.8% and PLK1 PBD block -3.0%.
For CCOc1ccccc1C(=O)N(Cc1ccco1)Cc1ccccc1F the results were TDP1 block 9.3%, TDP1 cell noCPT 20.6µM*, TDP1 cell CPT 20.6µM*, VDR inhibitor 5.1% and GCN5L2 inh -4.3%.
COc1ccc(/C=N/NC(=O)c2cccc(COCC(F)(F)C(F)F)c2)cc1 was read as TDP1 block 2.5%, TDP1 cell noCPT -17.9%, TDP1 cell CPT -26.1%, VDR inhibitor -20.6%, GCN5L2 inh -0.4% and PLK1 PBD block -8.3%.
O=C(N[C@H]1C/C=C\C[C@H](CC(=O)N(CCO)Cc2ccccc2)C(=O)N[C@@H](c2ccccc2)COC1=O)OCC1c2ccccc2-c2ccccc21 was read as TDP1 block -8.0%, TDP1 cell noCPT 13µM*, TDP1 cell CPT 7.31µM*, VDR inhibitor -17.2%, GCN5L2 inh -8.8% and PLK1 PBD block -12.0%.
O=c1[nH]c(NC2CCN(S(=O)(=O)c3ccccc3C(F)(F)F)CC2)nc2c1CCCC2 was read as TDP1 block 8.6%, TDP1 cell noCPT 7.31µM*, TDP1 cell CPT 6.51µM*, VDR inhibitor inconclusive, GCN5L2 inh -1.9% and PLK1 PBD block -15.5%.
CCOc1ccccc1NC(=O)Cn1c(=O)n(CCC(=O)NCc2ccc3c(c2)OCO3)c(=O)c2ccccc21 was read as TDP1 block 0.0%, TDP1 cell noCPT 11.6µM*, TDP1 cell CPT inconclusive, VDR inhibitor 2.1% and GCN5L2 inh -2.4%.
Screening COc1ccc(/C=N/n2cc(-c3ccccc3)nc2N)cc1 returned TDP1 block 7.9%, TDP1 cell noCPT 5.17µM*, TDP1 cell CPT 3.26µM*, VDR inhibitor 0.2%, GCN5L2 inh -9.1% and PLK1 PBD block -22.5%.
For CCCC(=O)NC(NC(=S)Nc1c(C)n(C)n(-c2ccccc2)c1=O)C(Cl)(Cl)Cl (stereo not given) the results were TDP1 block 2.6%, TDP1 cell noCPT 29.1µM*, TDP1 cell CPT inconclusive, VDR inhibitor 4.6%, GCN5L2 inh 2.1% and PLK1 PBD block -6.6%.
Screening Cc1cc(Oc2cc(NN3CCCCC3)c([N+](=O)[O-])cc2[N+](=O)[O-])c(C(=O)c2ccccc2)cc1Cl returned TDP1 cell noCPT inconclusive, TDP1 cell CPT 20.6µM*, VDR inhibitor -15.6%, GCN5L2 inh -3.7% and PLK1 PBD block -7.5%.
Screening CCCOc1ccc(N2C(=O)CC(N(CCC)C(=O)CCC(=O)O)C2=O)cc1 (stereo not given) returned TDP1 block -1.1%, TDP1 cell noCPT -2.3%, TDP1 cell CPT 4.8%, VDR inhibitor 1.2%, GCN5L2 inh 4.2% and PLK1 PBD block -5.8%.
For Cc1ccc[n+](CC(=O)Nc2ccc(C)c(C)c2)c1 the results were TDP1 block 1.2%, TDP1 cell noCPT -22.3%, TDP1 cell CPT inconclusive, VDR inhibitor 6.0%, GCN5L2 inh -10.2% and PLK1 PBD block 3.6%.
For O=C(Nc1cccc(Cl)c1)c1csc([C@@H]2C[C@H](O)[C@@H](CO)O2)n1 the results were TDP1 cell noCPT -10.9%, TDP1 cell CPT -21.5% and PLK1 PBD block -2.2%.
O=C(CCc1nc2ccccc2c(=O)[nH]1)NCCN1C(=O)S/C(=C\c2ccccc2Cl)C1=O was read as TDP1 cell noCPT inconclusive, TDP1 cell CPT inconclusive, VDR inhibitor -6.8%, GCN5L2 inh -1.0% and PLK1 PBD block -27.7%.
For O=C1CC2C(CC(OC(=O)c3ccc(-c4ccccc4)cc3)C2CO)O1 (stereo not given) the results were TDP1 block 1.0%, TDP1 cell noCPT inconclusive, TDP1 cell CPT -4.9%, VDR inhibitor -0.3%, GCN5L2 inh 0.6% and PLK1 PBD block 0.7%.
